# Laboratory results reported in PubChem BioAssay AID1347416 (National Center for Advancing Translational Sciences (NCATS), 2020).
# In all, about 4,100 compounds went through this assay and about 1,600 (39%) were called active. Inconclusive results (about 25%) are left out. The list shows a part of the results. Values without a mark were called inactive. Calls come from the whole dose curve; as a rule, active = well fitted inhibition curve with a large enough effect; inconclusive = small, poorly fitted or top-dose-only effect; inactive = no such curve, though single readings can be large or run the other way.
# Test: qHTS Validation assay for Inhibitors of Plasmodium falciparum Dd2 growth in vitro; note: nearly all actives have a fitted effect of over 70% in size
# Details: P. falciparum Dd2 in RBCs, SYBR Green growth, 72 h; series mostly up to 28.7 µM; activity change, negative = inhibition: at the top concentration
# Procedure, shortened: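 P. falciparum Dd2-infected red blood cells (2.5% hematocrit, 0.3% parasitemia) grown 72 h at 37 °C under 5% O2 with compounds in a titration, 29 uM to 0.5 nM final. Growth read as SYBR Green-1 fluorescence after ~16 h lysis; artesunate 300 nM as positive control.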
# % is set by controls: 0 for no effect and ±100 for the full control effect; potency is the fitted concentration of half-maximal effect.
SMILES,"activity change, negative = inhibition",Potency
CNCC(=O)N1CCC2(CC1)CN(CCOc1ccccc1)C(=O)O2,40.8%,
CC(C)c1nc2oc3c(NCC4CCCO4)ncnc3c2c2c1CCC2 (stereo unspecified),-24.5%,
COCCN1C(=O)CS(=O)(=O)C12CCN(C(=O)c1cc(C)ccc1C)CC2,-2.68%,
CNC(=O)[C@@H]1CN(C(=O)c2cc(OC)cc(OC)c2)C[C@H]1COC,15.4%,
CCCCn1c(N)c(N(CC(C)C)C(=O)c2cc(-c3ccc(OC)c(OC)c3)nc3ccccc23)c(=O)[nH]c1=O,,11.9 µM (active)
COc1ccc(C(=O)N2CCC(C3CCN(S(C)(=O)=O)CC3)C2)c(OC)n1 (stereo unspecified),4.48%,
O=C(CN(C(=O)c1cccc([N+](=O)[O-])c1)C1CCCCC1)Nc1ccc(Cl)c([N+](=O)[O-])c1,,13.3 µM (active)
Cc1c(CN2CC(Oc3ccccc3C(=O)NCc3ccccc3)C2)cnn1C,,4.22 µM (active)
CCCCCCSc1ccc([C@H]2N[C@@](Cc3ccccc3)(C(=O)OC)[C@H]3C(=O)N(C)C(=O)[C@@H]23)cc1,,4.73 µM (active)
Cc1ccc(C(=O)N2CCCC(n3cc(-c4nc(-c5ccccc5)no4)nn3)C2)cc1 (stereo unspecified),0.926%,
COCCn1cnc2ccc(-c3ccccc3)nc2c1=O,-1.86% [at 57.5 µM],
COC(=O)C1=C(C)N(c2ccc(OC)cc2)C(C)=C(C(=O)OC)C1c1ccccc1,,9.44 µM (active)
Oc1ccc(-c2ccc(-c3nc(CCc4ccccc4)no3)cn2)cc1,0%,
CCc1ccccc1NC(=O)c1cn(C)c(=O)c2ccccc12,3.09%,
COc1ccccc1Oc1ncccc1CNCc1c(F)cccc1Cl,-18.1%,
CN1CCC(Nc2ncc3ncnc(Nc4ccc(F)c(Cl)c4)c3n2)CC1,,10.6 µM (active)
COc1cc(NC(=O)c2cc3c(Cl)nc4ccccc4c3s2)cc(OC)c1OC,,4.73 µM (active)
CCN(CC)CCCNC(=O)c1ccc2c(c1)N(Cc1c(F)cccc1Cl)C(=O)c1ccccc1S2,,0.944 µM (active)
CCn1cc(C(=O)N2CCN(c3cc(Cl)ccc3C)CC2)c(=O)c2cc(S(=O)(=O)N3CCCCC3)ccc21,35.7%,
Cn1cc(CC(=O)N2CCCc3ncc(C(=O)Nc4cccnc4)cc32)c2ccccc21,-27.4% [at 43.1 µM],
CCCC1c2nccn2CCCN1C(=O)c1cnco1 (stereo unspecified),16.6%,
Cc1ccc(-c2cn3c(n2)N(C(=O)c2sc(C)nc2C)CCC3)cc1,22.3%,
O=C1NCc2ccccc2CC12CCN(Cc1ccccc1F)CC2,9.53%,
COc1ncc(-c2cc3c(nc2OC)nc(CC2CC2)n3C)cn1,-9.43% [at 43.1 µM],

SMILES,"activity change, negative = inhibition",Potency
CCOc1ccc(C(=O)NCc2nc3cccnc3n2Cc2cccc(OC)c2)cc1,20.1%,
COc1cccc(NC(=O)CSc2nc3cc(OC)c(OC)cc3c3nc(-c4ccccc4)nn23)c1,42.6%,
COc1ccc(Nc2ccccc2NC(=O)c2ccccc2Br)cc1,,5.96 µM (active)
CCCc1noc(-c2cn(C3CCN(C(=O)c4ccc(OC)cc4C)CC3)nn2)n1,-20.5%,
CC(C)CN1C(=O)CO[C@H](c2ccc(NC(=O)C3CCCC3)cc2)[C@H]1CO,36.8% [at 43.1 µM],
CN(C)C[C@@H]1CN(c2ccncn2)C[C@H]1NC(=O)c1cnco1,16.3%,
Brc1c(C[n+]2ccccc2)nc2ccccn12,-12.1%,
CCCCC(=O)NC(c1cccc([N+](=O)[O-])c1)c1c(OC(C)=O)ccc2ccccc12 (stereo unspecified),,3.76 µM (active)
OC(Cc1ccncc1)(c1ccccc1)c1ccccc1,-3.46%,
COc1ccc(CCNc2nc3cc(OC)c(OC)cc3c3nc(-c4ccccc4)nn23)cc1OC,,2.37 µM (active)
COc1ccc(C(=O)N2CCC(n3cc(-c4nc(-c5ccccc5)no4)nn3)C2)cc1 (stereo unspecified),-1.74%,
CS(=O)(=O)N(C1CC1)C1CCOC2(CCN(C(=O)C3(c4ccccc4)CC3)CC2)C1 (stereo unspecified),0.781%,
CN1CCc2c(sc3c2C(=O)NC(c2ccc(C(C)(C)C)cc2)N3)C1 (stereo unspecified),26.9%,
COC(=O)c1ccc(NC(=O)CSc2nc3cc4ccccc4cc3[nH]2)cc1,-17.5%,
COc1ccc(-c2noc(CCCC(=O)O)n2)cc1,22.9%,
COCCOCC1(CNC(=O)c2cnccn2)C[C@@H](O)[C@@H](O)C1 (stereo partly specified),54.4% [at 43.1 µM],
COc1ccc(C(=O)N2CCCC(O)(CN3CCCC3)C2)cc1Cl (stereo unspecified),-13.3%,
CC(=O)Oc1c(-c2ccc(NC(=O)CC(C)C)cc2)c(-c2ccc(F)cc2)nn1-c1ccc(F)cc1,,13.3 µM (active)
CCN(c1ccccc1)S(=O)(=O)c1cc(Br)cc2c1N(C(=O)C1CC1)CC2,,2.99 µM (active)
Cc1ccc(Cc2nc3ccccc3nc2SCC(=O)N2CCN(c3ccccc3)CC2)cc1,20.1%,
COc1ccc(NC(=O)c2ccc(Cl)c(S(=O)(=O)N3CCc4ccccc4C3)c2)cn1,,7.5 µM (active)
Cc1cccnc1Nc1nc(-c2ccccn2)cs1,,0.473 µM (active)
O=C(NCCc1ccncc1)c1ccc(-c2nnc3ccc(NC(=O)C4CCC4)cn23)cc1,,2.99 µM (active)
COc1ccc(C2CC(c3cccs3)=NN2C(=O)c2ccc(Br)o2)cc1 (stereo unspecified),,5.31 µM (active)

SMILES,"activity change, negative = inhibition",Potency
CCOc1ccc(C2=C(C(C)=O)Sc3nnc(C)n3N2C(C)=O)cc1,,5.31 µM (active)
CCCc1noc(-c2cccn3c(CNC(=O)c4ccccc4OCC)nnc23)n1,-8.26%,
CCc1cc(=O)oc2cc(C)cc(OCC(=O)NCC(O)c3ccccc3)c12 (stereo unspecified),,6.68 µM (active)
CCn1c(=N)n(CC(O)c2cccs2)c2ccccc21 (stereo unspecified),-26.2%,
CC(=O)Nc1ccc2nnc(-c3ccc(C(=O)N4CCCCCC4)cc3)n2c1,,8.41 µM (active)
CC(=O)N1CCc2cc(Br)cc(S(=O)(=O)N3CCCCC3)c21,,5.96 µM (active)
CCN(CC)CCC(c1ccc2c(c1)OCO2)c1c(O)cc(OC)cc1OC (stereo unspecified),,4.22 µM (active)
CCCCCCSc1ccc([C@@H]2[C@H]3C(=O)N(CC)C(=O)[C@H]3[C@]3(C(=O)OC)CCCCN23)cc1OC,,15 µM (active)
CCc1cccc(-n2c(=O)c3cccnc3n2CC(=O)NCc2ccc(C)cc2)c1,,1.68 µM (active)
CC1(CNc2ccccc2)COc2ccc(C(=O)NCc3ccc(F)cc3)cc2N1 (stereo unspecified),-5.85% [at 43.1 µM],
CC1(C)Cc2nc3sc4c(SCC(=O)O)ncnc4c3cc2CO1,-5.19%,
Cc1ccc(C(=O)Nc2ccc(OCc3cc(=O)n4c(C)csc4n3)cc2)cc1,-7.09%,
O=C(CSc1nccn1-c1cccc(Cl)c1)NO,16.2%,
CCNC(=O)NC(=O)C(C)Sc1nc2ccccc2c(=O)n1-c1cccnc1 (stereo unspecified),14.2%,
CN1CCN(c2ccc(Nc3ccnc4cc(Cl)ccc34)cc2)CC1,,0.188 µM (active)
COc1ccc(Nc2c(-c3cc(Br)ccc3O)nc3ncccn23)cc1OC,,4.73 µM (active)
CC(=O)Nc1ccc(Nc2cc(C)nc(Nc3ccc(NC(C)=O)cc3)n2)cc1,,3.35 µM (active)
Cc1ccc(NC2=C(c3ccc(C(F)(F)F)cc3)C(=O)c3ccccc32)cc1C,,2.11 µM (active)
O=C(Nc1ccc2c(N3CCOCC3)ncnc2c1)c1cccc(Br)c1,,4.22 µM (active)
COc1cc2c3nnc(-c4ccc(F)cc4)c-3cn(Cc3ccccc3F)c2cc1OC,,3.76 µM (active)
CN1c2cc(C(=O)NCc3nc4ccccc4n3C)ccc2C(=O)N2CCCCCC21 (stereo unspecified),-15.9%,
CN(C)C(=O)C1CN(C(=O)NC2CCCCC2)CC12CCOCC2 (stereo unspecified),13.2%,
COc1cccc(-c2nc(-c3c(C)noc3C)cc3c2cc(C)n3CCN(C)C)c1,,17.2 µM (active)
COc1cccc(-c2cc(C(=O)NCC34CCC=C3N(C)C(=O)CC4)[nH]n2)c1 (stereo unspecified),-26.8%,

SMILES,"activity change, negative = inhibition",Potency
Cc1cccc(Oc2nc(-c3ccncc3)nc3ccccc23)c1,,7.5 µM (active)
COc1ccccc1CC(=O)NCCn1ccn2nc(-c3ccc(C)c(C)c3)cc2c1=O,-25.6%,
COc1ccc(NC2=C(c3ccc(C(F)(F)F)cc3)C(=O)c3ccccc32)cc1,,2.11 µM (active)
O=C(NNc1nc(-c2ccc(Br)cc2)cs1)c1ccco1,,5.31 µM (active)
O=C1NC2(CCN(C(=O)c3cccnc3)CC2)Oc2ccccc21,34.6% [at 43.1 µM],
COc1cccc(C(=O)N2CCC(N3C[C@H](O)C[C@H]3C(=O)N3CC=C(c4ccccc4)CC3)CC2)c1,,9.44 µM (active)
COc1ccc(CN(C)C2CCc3nn(C)c(=O)n3CC2)cc1Cn1cccn1 (stereo unspecified),12.6%,
COc1ccc(C2=CC(c3ccc(F)cc3)n3ncc(C(=O)Nc4ccc(C)cc4)c3N2)cc1 (stereo unspecified),,2.37 µM (active)
Cc1nnc(NC(=O)C2c3ccccc3C(=O)N(CC(C)C)C23CCCCC3)s1 (stereo unspecified),,15 µM (active)
CC1=C[C@@H](CN2CCN(c3ncccn3)CC2)[C@H](C(C)C)C[C@H]1Cc1nnc(COc2ccc(F)cc2)o1,,0.75 µM (active)
CCSc1nc(CC(=O)NCc2ccc(S(N)(=O)=O)cc2)cs1,16.3%,
CC(=O)Nc1cccc(OCc2nnc(C(=O)N3CCC[C@@H]3C(c3ccccc3)c3ccccc3)n2-c2ccccc2)c1,,10.6 µM (active)
CC(C)c1ccccc1NC(=O)Cn1cccc1-c1nc(-c2ccc(F)cc2)no1,,2.99 µM (active)
COc1cccc(CC(=O)N2CCCn3nc(C)c(-c4ccccc4OCc4ccccc4)c32)c1,,9.44 µM (active)
CC(C)Sc1nc2sc3c(c2c(=O)n1Cc1ccccc1)CCCC3,-20%,
CCN1CCN(c2cc(C)c3cc(NC(=O)/C=C/c4cccc(OC)c4OC)ccc3n2)CC1,,5.96 µM (active)
Cc1cccc(OCC(=O)NC2CCN(C(=O)c3cc4c(=O)[nH]c(C)cn4n3)CC2)c1,-0.762%,
CC1C(=O)C(C)C(c2cc(Cl)ccc2O)NC1c1cc(Cl)ccc1O (stereo unspecified),,6.68 µM (active)
COc1ccc(CNC[C@H]2O[C@H](Cc3cc(-c4ccc(OC)cc4)on3)CC[C@@H]2O)cc1,,10.6 µM (active)
O=C(c1nnc(CN2CCC(F)(F)CC2)n1-c1cccnc1)N1CCC[C@@H]1C(c1ccccc1)c1ccccc1,,15 µM (active)
O=C1c2cc(N3CCOCC3)nc(-c3ccccc3)c2CN1Cc1ccccc1,,21.7 µM (active)
O=C(O)Cc1sc(Nc2ccccc2Cl)nc1-c1ccccc1,12%,
CN1C(=O)C2(c3ccccc31)N(C)CC(c1ccccc1)C21SC(=S)N(Cc2ccco2)C1=O (stereo unspecified),,13.3 µM (active)
CN(C)[C@H]1CCCCN(C(=O)CCc2ccc(-c3ccc(Cl)cc3)[nH]2)C1,-7.6%,
